AmpC detergent: inhibitors of E. coli AmpC beta-lactamase with detergent; P00811; AmpC hydrolysis of nitrocefin, absorbance 480 nm, 0.01% Triton; Potency, µM (highest dose often 114 µM), actives largely listed as inhibitors; 370,000 tested, 0.041% active; AID 485294; further: nearly all actives have a fitted effect of over 25% in size
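AmpC (5.3 nM in the dispensed reagent) in 20 mM phosphate pH 7.0 with 0.01% (detergent screen) or 0.0001% Triton X-100 was preincubated with compounds for 15 min at room temperature. Nitrocefin was then added from an 800 uM solution, and hydrolysis was followed at 480 nm.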
LmPK inhibitor: blocks Leishmania mexicana pyruvate kinase activity | Q27686 | purified LmPK, Kinase-Glo ATP luminescence, 1 h | Potency, µM (doses to about 57.5 µM), hits mostly inhibitors | 290,000 tested, 0.37% active | AID 1721
Target sequence (Q27686 whole entry, looked up): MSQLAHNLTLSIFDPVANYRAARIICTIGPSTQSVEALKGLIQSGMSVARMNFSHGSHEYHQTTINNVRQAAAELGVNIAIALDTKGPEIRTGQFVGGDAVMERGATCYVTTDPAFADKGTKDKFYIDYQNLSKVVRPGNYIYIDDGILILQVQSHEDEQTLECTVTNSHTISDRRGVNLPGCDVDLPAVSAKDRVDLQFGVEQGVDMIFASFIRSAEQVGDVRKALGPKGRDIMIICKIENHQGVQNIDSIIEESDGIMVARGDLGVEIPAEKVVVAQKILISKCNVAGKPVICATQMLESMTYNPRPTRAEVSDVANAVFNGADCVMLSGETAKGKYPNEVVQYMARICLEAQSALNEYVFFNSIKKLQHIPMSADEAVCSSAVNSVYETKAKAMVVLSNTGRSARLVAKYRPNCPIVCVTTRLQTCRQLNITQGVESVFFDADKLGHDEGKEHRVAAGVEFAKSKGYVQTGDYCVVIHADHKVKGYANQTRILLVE
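Purified LmPK (0.1 nM) with 0.5 mM PEP and 0.1 mM ADP in imidazole buffer pH 7.2 with MgCl2/KCl, 1 h at room temperature. ATP formed was read by luciferase luminescence and normalized to no-enzyme and uninhibited controls.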
AmpC no deterg: AmpC beta-lactamase inhibition without detergent; AID 485341; AmpC nitrocefin hydrolysis, absorbance 480 nm, 0.0001% Triton; Potency, µM (doses to about 57.1 µM), actives largely listed as inhibitors; P00811; 330,000 tested, 0.52% active; further: nearly all actives have a fitted effect of over 20% in size
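20 mM phosphate pH 7.0 + 0.01% (detergent screen) or 0.0001% Triton X-100; 5.3 nM AmpC reagent; cpd preinc 15 min RT; nitrocefin (800 uM stock) to start; A480 q20 s × 4 min; Activity was normalised to no-enzyme and no-compound control wells.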
Giardia FBPA inh: inhibitors of Giardia lamblia fructose-1,6-bisphosphate aldolase; A8B2U2; Potency, µM (highest dose often 59.6 µM), actives largely listed as inhibitors; AID 2451; purified Giardia FBPA; 290,000 tested, 0.71% active; further: nearly all actives have a fitted effect of over 55% in size
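Giardia FBPA (40 nM reagent) was preincubated 10 min at RT with compound (up to 57.5 uM final), then substrate plus GAPDH/TPI/NAD/arsenate coupling system with diaphorase/resazurin was added; resorufin fluorescence (525/598 nm) was read after 20 min.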
Tb PYK inh: blocks Trypanosoma brucei pyruvate kinase | TbPYK enzyme, Kinase-Glo Plus ATP luminescence, 45 min | Q57TT1 | 410,000 tested, 0.12% active | Potency, µM (series often up to 76.8 µM), hits mostly inhibitors | AID 624173; further: nearly all actives have a fitted effect of over 50% in size
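Glycolytic pyruvate kinase of T. brucei was incubated with substrate, test compound and 130 uM ADP for 45 minutes at room temperature. Luminescent Kinase-Glo Plus signal was measured after 10 minutes.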
RE007 growth inh: less growth of the S. pombe RE007 Vpr strain; S. pombe RE007 Vpr strain, BacTiter-Glo ATP luminescence, 24 h; 360,000 tested, 0.21% active; Potency, µM (highest dose often 92.2 µM), hits mostly inhibitors; active means well fitted falling curve with a large enough effect; inconclusive means small, poorly fitted or top-dose-only effect; inactive means no such curve, though single readings can be large or run the other way; further: nearly all actives have a fitted effect of over 50% in size
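Fission yeast RE007 carrying one integrated HIV-1 vpr copy, seeded at OD 0.01 in PMG+AL medium with 23 nL pinned compound. Grown 24 h at 30 degrees; viability read by BacTiter-Glo luminescence after 5 min.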
Each line names hits and unclear results; the compound was inactive in the other large screens; ! = not active in a repeat. In the library only some 1.4% were active in any assay of this set; here they are far more common. Unless noted, the call rests on the fitted dose curve; in most records, active means well fitted curve in the direction sought with a large enough effect; inconclusive means small, poorly fitted or top-dose-only effect, or another doubt; inactive means no such curve, though single readings can be large; an effect the other way counts as inactive or inconclusive.

O/N=C/c1cc(Br)ccc1OCc1ccccc1F	RE007 growth inh 40µM (no result: AmpC detergent, LmPK inhibitor, AmpC no deterg, Giardia FBPA inh)
Fc1cccc(NCc2cn3ccccc3n2)c1	none
COc1ccc(N2C(=O)CC(N3CCC(O)(c4ccc(Br)cc4)CC3)C2=O)cc1 (stereo not drawn)	RE007 growth inh 31.6µM
c1c2c(cc3sc(N4CCOCC4)nc13)OCCO2	LmPK inhibitor 14.1µM, Tb PYK inh inconclusive, RE007 growth inh inconclusive
CCc1c(C)sc2c1CCN(C(=O)Nc1cc(C)ccc1OC)C2c1ccc(F)cc1 (stereo not drawn)	none (no result: LmPK inhibitor, AmpC no deterg, Giardia FBPA inh, RE007 growth inh)
COc1ccc(/C=N/Nc2ncccc2[N+](=O)[O-])c(OC)c1	LmPK inhibitor 25.1µM, Tb PYK inh inconclusive
NC(=S)Nc1cc(Cl)cc(Cl)c1	none
Cc1ccc(NC2Sc3ccccc3NC2=O)cc1 (stereo not drawn)	Tb PYK inh 14µM
CCC(N)CCc1c[nH]c2ccccc12 (stereo not drawn)	none (no result: AmpC detergent, LmPK inhibitor, AmpC no deterg, Giardia FBPA inh, RE007 growth inh)
CCOC(=O)c1c(C)oc2nc(C)nc(N3CCN(c4cccc(C)c4C)CC3)c12	none (no result: LmPK inhibitor, AmpC no deterg, Giardia FBPA inh, RE007 growth inh)
C=CC(=O)Nc1cc2c(Nc3ccc(F)c(Cl)c3)ncnc2cc1OCCCN1CCOCC1	none (no result: AmpC detergent, LmPK inhibitor, AmpC no deterg, Giardia FBPA inh, RE007 growth inh)
Cc1oc2ncn(CC(C)C)c(=O)c2c1C(=O)NCCc1ccc(Cl)cc1	none (no result: LmPK inhibitor, AmpC no deterg, Giardia FBPA inh, RE007 growth inh)
CCN1CCN(C(=O)CS(=O)(=O)Cc2nc(-c3ccc(C)cc3)oc2C)CC1	AmpC no deterg 10µM
O=C(NC(=S)Nc1ccc([N+](=O)[O-])cc1)c1ccco1	none (no result: AmpC detergent, LmPK inhibitor, AmpC no deterg, Giardia FBPA inh)
Cc1ccc(O)c(NC2=C(Cl)C(=O)N(Cc3ccccc3)C2=O)c1	Tb PYK inh 35µM
COc1ccc(NC(=O)CC2C(=O)N(c3ccc(C)cc3)C(=O)N2CCc2ccccc2)cc1 (stereo not drawn)	none (no result: LmPK inhibitor, AmpC no deterg, Giardia FBPA inh, RE007 growth inh)
O=C(O)c1ccc2c(c1)C(=O)/C(=C/c1ccccc1)C2=O	Tb PYK inh 35.5µM
NC(Cc1ccc(O)c(O)c1)C(=O)O (stereo not drawn)	Giardia FBPA inh 16µM (no result: AmpC detergent, LmPK inhibitor, AmpC no deterg, Tb PYK inh, RE007 growth inh)
Cc1ccc(-c2nc(CS(=O)(=O)CC(=O)N3CCN(C)CC3)c(C)o2)cc1	none (no result: Giardia FBPA inh)
O=C1C=Cc2ccccc2C1=O	AmpC no deterg inconclusive, Giardia FBPA inh 3.54µM (no result: Tb PYK inh, RE007 growth inh)
O=C(CCN1CCN(C(=O)c2ccccc2)CC1)c1ccc(Br)cc1	RE007 growth inh 28.2µM
O=C(CS(=O)c1ccc(C(F)(F)F)cc1[N+](=O)[O-])Oc1ccccc1 (stereo not drawn)	Giardia FBPA inh inconclusive, RE007 growth inh 45µM
O=C1C=CC(=O)c2c(O)c(CO)c(CO)c(O)c21	Tb PYK inh inconclusive (no result: AmpC detergent, LmPK inhibitor, AmpC no deterg, Giardia FBPA inh)
CCCc1ccc(/C=C2\C(=O)c3ccccc3C(O)=C2C(=O)OCC)cc1	AmpC detergent inconclusive, LmPK inhibitor inconclusive, AmpC no deterg 18µM, Giardia FBPA inh inconclusive (no result: Tb PYK inh, RE007 growth inh)
Cc1cccc(OCC(=O)N(Cc2cccc(Cl)c2)Cc2ccco2)c1C	none (no result: LmPK inhibitor, AmpC no deterg, Giardia FBPA inh, RE007 growth inh)
CCOC(=O)C1=C(C)OC(=Cc2ccc(OC)cc2)C1=O	none (no result: AmpC detergent, LmPK inhibitor, AmpC no deterg, Giardia FBPA inh)
Cc1ccc(-c2noc(-c3nnn(CC(=O)Nc4cc(C)cc(C)c4)c3N)n2)cc1	none (no result: LmPK inhibitor, AmpC no deterg, Giardia FBPA inh, RE007 growth inh)
C/C(=N/Nc1ccc(C(=O)O)cc1)c1ccc(O)c(O)c1O	Giardia FBPA inh 7.1µM
C/C(Cn1nnc([N+](=O)[O-])n1)=N\NC(=O)c1ccncc1	Giardia FBPA inh 19.9µM
Oc1ccc2ccccc2c1N=Nc1ccccc1F	Giardia FBPA inh inconclusive
C=CCn1c(CSc2nc3ccccc3s2)n[nH]c1=S	LmPK inhibitor inconclusive, Tb PYK inh 4.5µM
N#C/C(=C/c1ccc(N2CCOCC2)o1)c1ccc(Br)cc1	Tb PYK inh 25µM (no result: Giardia FBPA inh)
CCOC(=O)c1ccccc1NC(=O)CSc1ccc(-c2sc(-c3ccccc3)nc2C)nn1	none (no result: LmPK inhibitor, AmpC no deterg, Giardia FBPA inh, RE007 growth inh)
Cc1cccc(OCCOCCSc2ncccn2)c1	none
Cc1c(C(=O)N(Cc2ccc(N(C)C)cc2)Cc2ccco2)oc2cc(Br)ccc12	none (no result: LmPK inhibitor, AmpC no deterg, Giardia FBPA inh, RE007 growth inh)

Source: PubChem BioAssay
